These results are taken from PubChem BioAssay AID540364 (The Scripps Research Institute Molecular Screening Center, 2011).

Each structure is given as a SMILES string. About 2,000 (0.56%) of roughly 360,000 compounds were called active.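 The calls were made as follows: active = activation above the average of all compounds screened plus 3 SD, cutoff fixed separately per campaign (cut at about 7.5% in these data); inactive = the rest.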 The full list was thinned out, with actives kept by preference.

A short description of this assay: GAA850 frataxin promoter reporter upregulation – cell-based, luciferase luminescence, HEK293 lucGAA850, primary screen (AID 540364).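 Also: 0% = DMSO wells and 100% = 10 µM SAHA wells.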 The conditions noted are these: HEK293 lucGAA850 FXN promoter luciferase reporter, 24 h; at 6 µM; hits give high values; percent of 10 µM SAHA response. In general terms: A reporter such as luciferase makes a cellular process visible.
Consider `O=C(CSc1cccc2cccnc12)N/N=C/c1cccnc1`, for which the activation was 15.3% (active).

On to `COC(=O)CCSc1cc([N+](=O)[O-])cc2c1c(C1OCCS1)nn2-c1ccccc1` (configuration not stated), for which the activation was 4.76% (inactive).

On to `OC(c1ccccc1)c1nc(/C=C/c2ccc(C(F)(F)F)cc2)cs1` (configuration not stated), for which the activation is 1% (inactive).

Turning to `Cc1ccc2[nH]c(=O)c(COC(=O)c3ccccn3)cc2c1`, the activation was -0.35% (inactive).

`CN(N)c1nc(N2CCCC2)nc(N2CCCC2)n1`: the activation is 1.2% (inactive).

For `COC(=O)c1ccc(NC(=O)C23CC4CC(C2)CC(n2cnc(Cl)n2)(C4)C3)cc1`, the activation was 2.12% (inactive).

With `CCc1c(N=O)c(-c2ccccc2)n(O)[n+]1[O-]`, the activation was 3.14% (inactive).

With `CCCc1c(C(=O)O)cnn1-c1ccc(Cl)cc1`, the activation was -0.1% (inactive).

As for `CCn1c(NCCc2ccc(OC)c(OC)c2)nc2c1c(=O)n(C)c(=O)n2C`, the activation is -0.8% (inactive).

On to `Cc1cccc(-n2c(Cc3cc(=O)[nH]c(=O)[nH]3)nnc2SCC(=O)Nc2cccc(C(F)(F)F)c2)c1`, for which the activation is 0.62% (inactive).

As to `CC(C)N1C(=S)SC(C)(C)C1n1oc(=O)n(-c2ccc(Cl)c(Cl)c2)c1=O` (configuration not stated), the activation is -0.29% (inactive).

Take `CCC(c1nnnn1Cc1ccccc1)N(Cc1cc2cc(OC)ccc2[nH]c1=O)CC1CCCO1` (configuration not stated): the activation is 5.86% (inactive).

For `COc1ccc(-c2cc(C(=O)N(C)Cc3ccc(OC)c(OC)c3OC)c3ccccc3n2)cc1OC`, the activation is -6.82% (inactive).

For the compound `CCCCCCCCCCCC(=O)O`, the activation was 9.07% (active).

`O=C(CN(c1cc(C(F)(F)F)ccc1Cl)S(=O)(=O)c1ccccc1)NCc1cccnc1`: the activation was 8.32% (active).

Take `Cc1cc(C(=O)NCCc2ccc(Cl)cc2)c(C)o1`: the activation is 3.56% (inactive).

As for `CC(=O)Nc1cc(-c2ccccc2N(C)C)cn2c(-c3ccc(F)c(Cl)c3)cnc12`, the activation was 1.24% (inactive).

On to `COc1ccc(NC(=O)CSc2ccc(-c3ccco3)nn2)c(OC)c1`, for which the activation was 0.41% (inactive).

In the case of `CCOC(=O)c1[nH]c2ccc(C)cc2c1N=C(C)N(C)C`, the activation was 2.12% (inactive).

In the case of `CC(C)(C)NC(=O)C(c1ccco1)N(Cc1ccc2c(c1)OCO2)C(=O)Cn1nnc2ccccc21` (configuration not stated), the activation is -3.64% (inactive).

Turning to `CCCCOC(=O)CNc1nnc(SCC(=O)OCC)[nH]c1=O`, the activation was 4.67% (inactive).

On to `COc1ccc(CN2CCCC(C(=O)c3ccc(Cl)cc3)C2)cc1Cn1cncn1` (configuration not stated), for which the activation was 1.04% (inactive).

`CCOC(=O)N1CCC(c2cc(=O)n(-c3ccccc3)[nH]2)CC1`: the activation is 1.97% (inactive).

As for `O=S(=O)(Nc1ccc2nc(-c3ccco3)[nH]c2c1)c1ccccc1`, the activation is 2.98% (inactive).

Take `COc1ccc(OC)c(NC(=O)c2cnn(-c3ccccc3Cl)c2NC(=O)c2ccco2)c1`: the activation was 2.28% (inactive).

With `CC1CCc2sc3nc(N4CCN(CCO)CC4)n4ncnc4c3c2C1` (configuration not stated), the activation is 7.88% (active).

Regarding `O=C1CS(=O)CN1c1ccc(Oc2ccccc2)cc1` (configuration not stated), the activation is 0.15% (inactive).

In the case of `CNC(=O)c1ccc(CN(C)C(=O)c2cc(C3CC3)nc3c2cnn3C(C)C)cc1`, the activation was 1.69% (inactive).

In the case of `COc1ccc(-c2nnc(NC(=O)CS(=O)(=O)c3ccc(Cl)cc3)o2)c(OC)c1`, the activation was 2.95% (inactive).

Consider `COC(=O)c1ccc(CSc2nc3ccccc3c(=O)n2-c2cccc(OC)c2)o1`, for which the activation was 10.1% (active).

On to `COc1ccc(NC(=O)CC2C(=O)OCC3CCCCN32)cc1Cl` (configuration not stated), for which the activation is 3.58% (inactive).

For the compound `COc1ccc(-c2cc3nc(NCCOc4ccccc4)ccn3n2)cc1`, the activation was 0.64% (inactive).

For the compound `Cc1cc(C)nc(S/C=C/C(=O)c2ccccc2)n1`, the activation is 14.6% (active).

As to `Cc1ccc(NC(=O)COc2ccc(/C=C3/NC(=O)NC3=O)cc2)cc1`, the activation is -1.99% (inactive).

With `CSc1nsc(SCC(=O)Nc2cc(C(=O)O)ccc2C)n1`, the activation is 0.88% (inactive).

For `O=C(NCCc1ccc(F)cc1)c1ccc2nccnc2c1`, the activation was 3.24% (inactive).

For `COCC(C)n1c(SCc2ccc(C(=O)OC)o2)nc2ccccc2c1=O` (configuration not stated), the activation was 2.64% (inactive).

Consider `Cn1c(=O)cc(OCCCC(=O)N2CCN(c3ccccn3)CC2)c2ccccc21`, for which the activation is -3.01% (inactive).

Turning to `Cc1cccc([C@@H]2[C@@H]3C(=O)N(Cc4ccccc4)C(=O)[C@@H]3[C@]3(C)C(=O)N(c4ccc(Br)cc4)C(=O)N23)c1`, the activation is 4.94% (inactive).

`CN1C(=O)/C(=C\c2cc(Br)cs2)c2ccccc21`: the activation was 9.69% (active).

With `Cc1ccc(NC(=O)c2sc3nc(N)c(C#N)cc3c2N)cc1`, the activation was 9.04% (active).

For the compound `Cc1ccc(NC(=O)C(CC(=O)O)C2CCCO2)c(C)c1` (configuration not stated), the activation is 0.8% (inactive).

With `CC(Sc1nc2c([nH]c3ccccc32)c(=O)n1C)c1ccccc1` (configuration not stated), the activation is 13.8% (active).

As for `O=C(NC(CC(=O)N1CCN(c2ccccc2)CC1)c1ccccc1)c1ccccc1Cl` (configuration not stated), the activation is -0.04% (inactive).

On to `O=C(Nc1ccc(F)cc1)c1cc2c(s1)CCCC2`, for which the activation is 2.99% (inactive).

For the compound `O=C(Nc1ccc2c(c1)OCCO2)c1cnccn1`, the activation was 7.89% (active).

Regarding `CCCCn1c(SCC(=O)NCCc2ccc(OC)c(OC)c2)nc2c1c(=O)n(C)c(=O)n2C`, the activation was 7.97% (active).

As to `CCOC(=O)c1ccc(-c2ccc3ncnc(N(C)Cc4sccc4C)c3c2)o1`, the activation was 4.4% (inactive).

Turning to `NC(=S)NN=C1CCCC(C(F)(F)F)C1` (configuration not stated), the activation was -0.39% (inactive).

Consider `Cc1nc(SCc2ccc(F)cc2)c([N+](=O)[O-])[nH]1`, for which the activation was 0.83% (inactive).

As for `CCC1C(=O)c2ccccc2N(C)C1=O` (configuration not stated), the activation is 0.11% (inactive).

With `O=C(NCCN1CCOCC1)c1ccccc1N1C(=O)[C@@H]2Cc3c([nH]c4ccccc34)C(c3cccc(Cl)c3)N2C1=O` (some centres not stated), the activation is -10.6% (inactive).

Regarding `CC1(C(=O)N/N=C/c2cc3c(cc2Br)OCO3)CC1(Br)Br` (configuration not stated), the activation is 8.27% (active).

With `CCN1C[C@@H]2[C@@H]3C(=O)N(Cc4ccccc4)C(=O)[C@@H]3[C@](Cc3ccccc3)(C(=O)OC)N2C1=NC1CCCCC1`, the activation is 0.85% (inactive).

Regarding `N#CCSc1nc2ccccc2c(=O)n1-c1ccccc1`, the activation is 9.45% (active).

`CCOc1ccc(CCNC(=O)C2CCN(c3ccc(N4CCOCC4)nn3)CC2)cc1OCC`: the activation was 2.52% (inactive).

Regarding `COCCNc1ncnc2c1ncn2[C@H]1CN(CCN2CCOCC2)C[C@@H](CO)O1`, the activation is 0.56% (inactive).

For the compound `Cc1oc2c(F)c(F)c(F)c(F)c2c1S(=O)(=O)Nc1cccc(C(F)(F)F)c1`, the activation is -1.14% (inactive).

As to `Cn1c(=NC(=O)c2ccc3c(c2)OCCO3)sc2cc(S(C)(=O)=O)ccc21`, the activation is -0.86% (inactive).

`c1ccc2c(c1)OCC(c1nn3cnnc3s1)O2` (configuration not stated): the activation was 3.93% (inactive).

`O=C(CC1NCCNC1=O)Nc1cc(Cl)cc(Cl)c1` (configuration not stated): the activation was 1.12% (inactive).

As for `CCCNC(=O)c1cc(C2CCCCN2S(=O)(=O)c2ccc(C#N)cc2)on1` (configuration not stated), the activation is 1.65% (inactive).

As to `CCOCCCNC(=O)C(NC(=O)CNC(=O)c1ccccc1)c1ccc(C)cc1` (configuration not stated), the activation was 1.83% (inactive).

Take `CN(C(=O)c1cc2c(=O)n3ccccc3nc2s1)C1CCCCC1`: the activation was 8.38% (active).

Consider `COc1cc(/C=C2\Oc3ccc(C#Cc4ccc(O)cc4)cc3C2=O)cc(OC)c1`, for which the activation is -0.08% (inactive).

Turning to `COc1ccccc1-c1c(C#N)c(N)nc2c1CCC2`, the activation is 1.52% (inactive).

With `COc1ccc(CNC(=O)c2c(C)cc(=O)oc2C)cc1OC`, the activation was -0.25% (inactive).

In the case of `CCOC(=O)C1Sc2[nH]c(=O)sc2C(c2ccc(Cl)cc2)C1C(=O)OCC` (configuration not stated), the activation was -10.5% (inactive).

As to `Cc1cc(C)n2nc(SCC(N)=O)nc2n1`, the activation is 0.08% (inactive).

On to `COc1ccc(-n2nc(C(=O)NCC(=O)Nc3cccc(C)n3)c3ccccc3c2=O)cc1`, for which the activation is -0.56% (inactive).

For `COCc1cc(C)nc(Nc2cc(C)ccc2C)c1C#N`, the activation was -0.89% (inactive).

Turning to `N#CC1=C(SCc2ccc(C#N)cc2)N=C(N)C(c2nc(-c3ccccc3)cs2)C12CCCCC2` (configuration not stated), the activation was 9.79% (active).

Consider `CCN(CC)CCNS(=O)(=O)c1ccc(/C=C/C(=O)O)cc1`, for which the activation was 3.64% (inactive).

On to `Cc1ccn2c(-c3csc(Nc4ccc(C(=O)O)cc4)n3)c(C)nc2c1`, for which the activation was 1.81% (inactive).

For `COC(=O)C1CCN(CC(N)=O)CC1`, the activation was -1.4% (inactive).

In the case of `O=C(NCc1ccco1)/C(=C/c1ccco1)NC(=O)c1ccccc1`, the activation is 1.61% (inactive).

For `CN(C(=O)c1cccc(NC(=O)Cc2ccc(NC(=O)C3CCCN(C(=O)C4CC4)C3)cc2)c1)C1CC1` (configuration not stated), the activation is 0.38% (inactive).

With `COc1ccc(/C=C2\CCCC3C2=NN(C(=O)c2scnc2C)C3c2ccc(OC)cc2)cc1` (configuration not stated), the activation is 1.94% (inactive).

Take `Cc1ccc(N2C(=O)N3[C@@H]4c5ccccc5OC[C@@H]4[C@@H](c4ccccc4)[C@@]3(C)C2=O)cc1`: the activation was -0.85% (inactive).

Regarding `Cc1ccc2c(c1)N(CC(=O)NCC1CCCO1)C(=O)CO2` (configuration not stated), the activation is 0.58% (inactive).

`O=C(O)CCCCCCCCCC[n+]1ccccc1`: the activation is 0.28% (inactive).

In the case of `Cc1ccc(C(=O)N/C(=C/c2cccs2)C(=O)NCC2CCCO2)cc1` (configuration not stated), the activation is 0.61% (inactive).

Consider `Cc1ccc(Sc2cc(C(=O)c3ccccc3C(=O)O)ccc2[N+](=O)[O-])cc1`, for which the activation is 0.3% (inactive).

For `O=[N+]([O-])/C=C/c1ccc2c(ccn2Cc2ccccc2)c1`, the activation was 15.3% (active).

`Oc1cccc2cc(-c3ccncc3)cnc12`: the activation was 2.66% (inactive).

On to `COc1ccc(-c2nnc(SCC(=O)c3cccs3)o2)c(OC)c1`, for which the activation was 7.8% (active).

Take `CCN(CC)CCNC(=O)c1sc2ncn(CC(=O)Nc3ccc(C)c(Cl)c3)c(=O)c2c1C`: the activation was 0.29% (inactive).

Consider `COc1ccc2[nH]c3nc(SCC(=O)NC4CC4)nnc3c2c1`, for which the activation was 0.57% (inactive).

Take `O=C(Nc1ccc(Cl)cn1)c1ccccc1-c1ccccc1`: the activation is 0.22% (inactive).

On to `CN(C)S(=O)(=O)c1ccc2oc(SCC(=O)Nc3ccccc3F)nc2c1`, for which the activation was 7.74% (active).

Regarding `O=C1COc2ccc(C(=O)COC(=O)c3cccnc3Cl)cc2N1`, the activation was 1.97% (inactive).

Take `COC(=O)CN(C(=S)Nc1ccc(Cl)cc1)C1CC(=O)N(c2ccc(OC)cc2)C1=O` (configuration not stated): the activation is 1.91% (inactive).
